An excerpt weighted towards active compounds, which were near 19% of everything screened.
DT40 TDP1 no CPT: qHTS for Inhibitors of human tyrosyl-DNA phosphodiesterase 1 (TDP1): qHTS in cells in absence of CPT | DT40 Tdp1-/- hTDP1 cells, no CPT, ATP luminescence, 48 h | Potency, µM (top dose mostly 46.2 µM), without a hit: at the highest dose activity change, negative = growth inhibition, actives largely listed as inhibitors | actives 15% (n = 420,000) | AID 686978, 2013; also: potency is read from the fitted curve at half-maximal effect; nearly all actives have a fitted effect of over 55% in size
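Readout: luminescence from CellTiter-Glo after 30 min in the dark at RT. Cells: DT40 Tdp1-/- with stable hTDP1, 400/well. Exposure: compounds alone, ≥48 hr, 37 °C.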
HT1080 IDH1KD tx: qHTS for induction of synthetic lethality in tumor cells producing 2HG: qHTS for the HT-1080-IDH1KD cell line; AID 686971, 2013; actives 2% (n = 360,000); Potency, µM (highest dose often 46.1 µM), for the others: at the highest dose activity, negative = toxicity, most hits filed as cytotoxic; HT-1080 IDH1 knockdown viability, ATP luminescence, 48 h;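 also: potency is read from the fitted curve at half-maximal effect; 0% = DMSO wells and -100% = cell-free medium wells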
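CellTiter-Glo luminescence after 48 h compound exposure at 37 degrees C of IDH1-knockdown HT-1080 cells in 5% FBS RPMI. %Activity scaled between DMSO wells and cell-free media wells, with curves fitted and assigned curve classes.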
IL-1B inflam inh: qHTS for Inhibitors of Inflammasome Signaling: IL-1-beta AlphaLISA Primary Screen; THP-1 LPS/ATP IL-1B secretion, AlphaLISA, 16 h; active compounds read low; activity change, % at 57.5 µM; actives 4.7% (n = 360,000); in the data active = activity change below about -50%; inconclusive = mostly about -30% to -49%
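THP-1 cells pretreated 1 hr with compounds (up to 57.5 uM final), then stimulated with LPS (250 ng/mL final) plus ATP (1.25 mM final); secreted IL-1B measured by AlphaLISA after 16 hr, decreased signal indicating inhibition.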
HT1080NT lethal: qHTS for induction of synthetic lethality in tumor cells producing 2HG: qHTS for the HT-1080-NT fibrosarcoma cell line; Potency, µM (series often up to 46.1 µM), inactives show at the top dose activity, negative = less viability, most hits filed as cytotoxic; AID 686970, 2013; actives 1.6% (n = 360,000); HT-1080-NT fibrosarcoma viability, CellTiter-Glo ATP luminescence, 48 h;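 also: NT is the 2HG producing partner of a matched IDH1 knockdown line; potency is read from the fitted curve at half-maximal effect; 0% = DMSO-treated cells and -100% = media-only wells without cells; nearly all actives have a fitted effect of over 55% in size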
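750 cells/well, RPMI + 5% FBS; 2 h settle, compound pin-transfer, 48 h at 37 degrees C. CellTiter-Glo 10 min RT, luminescence. Normalized to DMSO and media-only wells.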
DT40 TDP1 CPT: qHTS for Inhibitors of human tyrosyl-DNA phosphodiesterase 1 (TDP1): qHTS in cells in presence of CPT; Potency, µM (top dose mostly 46.2 µM), without a hit: top-dose activity change, negative = growth inhibition, most hits filed as inhibitors; chicken DT40 Tdp1-/-;hTDP1 cells + 20 nM CPT, ATP luminescence, 48 h; actives 12% (n = 420,000); AID 686979, 2013; also: potency is read from the fitted curve at half-maximal effect; nearly all actives have a fitted effect of over 55% in size
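Chicken DT40 Tdp1-/- cells complemented with human TDP1, 400 cells/well, exposed to compounds plus 20 nM camptothecin for at least 48 h at 37 C; viability read as ATP content by CellTiter-Glo luminescence.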
* marks the source's active call; other numbers are inactive results; ? = inconclusive; . = no result shown. Unless noted, calls follow the shape of the dose curve; as a rule, active = well fitted curve in the direction sought with a large enough effect; inconclusive = small, poorly fitted or top-dose-only effect, or another doubt; inactive = no such curve, though single readings can be large; an effect the other way counts as inactive or inconclusive. Unless noted, % is scaled to controls: 0 for no effect and ±100 for the full control effect.

SMILES	DT40 TDP1 no CPT	HT1080 IDH1KD tx	IL-1B inflam inh	HT1080NT lethal	DT40 TDP1 CPT
NC(=O)CC(NC(=O)Cc1ccc(Br)cc1)c1ccc(N2CCC(Cc3ccccc3)CC2)c([N+](=O)[O-])c1 (stereo not given)	23µM*	?	0	?	?
O=C(Nc1ccc(Cl)c(C(F)(F)F)c1)C1CCN(S(=O)(=O)c2cccc3nonc23)CC1	5.2µM*	.	.	.	13µM*
Cc1cccc(NC(=O)c2ccc(CN3CCc4ccccc4C3)cc2)c1C	?	?	7	?	?
CCn1nc(C)c(CN2CCC(Oc3ccc(C(=O)N4CCCC4)cc3)CC2)c1C	-9%	-1%	40	-10%	-12%
OCC1(Cc2ccccc2)CCCN(Cc2ccc3c(c2)OCCO3)C1 (stereo not given)	-4%	-3%	-14	-8%	-10%
Cc1cc(=O)n(Cc2cccc(F)c2)c2c1c(C)nn2-c1cccc(F)c1	-1%	.	.	.	-13%
COCc1cc(N2CCOCC2)nc(SCc2ccc(Cl)cc2)n1	-26%	-2%	0	-7%	-18%
CCOC(=O)C1=C(C)NC(=O)NC1c1ccc(OC)c(CN2CCOCC2)c1 (stereo not given)	-22%	17%	-18	8%	33%
CN(C)S(=O)(=O)c1ccc(C(=O)Nc2ccc(-n3nncc3-c3ccccc3)cc2)cc1	15µM*	.	.	.	21µM*
CCn1ncc(/C=N\NC(=O)c2csc3ccccc23)c1C	4.6µM*	5.2µM*	19	?	2.6µM*
CN(C)C(=O)NC(Nc1ccc(Cl)cc1Cl)C(Cl)(Cl)Cl (stereo not given)	18µM*	-23%	-5	?	?
O=C1C(Br)=C(c2ccccc2)C(c2ccccc2)=C1c1ccccc1	0.92µM*	?	-13	1%	0.58µM*
COc1cc(C(=O)Nc2c(C(=O)Nc3ccccc3F)oc3ccccc23)cc(OC)c1OC	4.1µM*	.	.	.	5.2µM*
NCCCC[C@@H](C(=O)N1CCNCC1)n1cc([C@@H](N)CC(N)=O)nn1	-4%	11%	13	4%	?
O=C(O)COc1ccccc1C(Nc1ccccn1)c1cc(Cl)c2cccnc2c1O (stereo not given)	?	12%	19	8%	-25%
CC(=O)C1CN(S(=O)(=O)c2ccc(C)cc2)C(c2ccccc2)CC1C (stereo not given)	?	-5%	20	3%	?
CC(=O)Nc1ccc(Sc2ncccc2C(=O)Nc2ccc(OC(F)(F)F)cc2)cn1	5.2µM*	-2%	17	-10%	6.5µM*
Cc1ccc(C)c(N2CCN(C(=S)NC3CCCCC3)CC2)c1	-14%	0%	0	2%	-2%
O=C(CNc1ccc(C(F)(F)F)cc1)Nc1cccc(S(=O)(=O)N2CCCCC2)c1	16µM*	?	-59*	?	?
CCN1Cc2cc(OC)ccc2-c2ccccc2S1(=O)=O	-20%	-2%	-6	-1%	-10%
Clc1ccccc1Nc1nc(NCC2CC2)nc2ccsc12	21µM*	-30%	10	?	21µM*
CN(C)c1nc(-c2ccccn2)nnc1-c1ccccc1	15µM*	?	96	-24%	10µM*
CCc1ccccc1NC(=O)c1ccc2nc(N3CCOCC3)sc2c1	-23%	-15%	-3	0%	-24%
O=C(Cn1sc2ccccc2c1=O)Nc1ccccc1	2.1µM*	?	-104*	?	2.3µM*
COc1ccc(CCN2C(=O)CSC2=Nc2ccc(C(C)C)cc2)cc1OC	9.2µM*	5.8µM*	.	?	15µM*
SMILES	DT40 TDP1 no CPT	HT1080 IDH1KD tx	IL-1B inflam inh	HT1080NT lethal	DT40 TDP1 CPT
S=C1SCN(CC2CC2)CN1CC1CC1	4.6µM*	-10%	-24	?	0.58µM*
CS/C(Nc1cc(Cl)ccc1Cl)=C(/C#N)C(=O)c1ccco1	16µM*	?	-13	-25%	9.2µM*
COc1ccc(C=C2C(=O)c3ccccc3C2=O)cc1O	0%	-1%	5	3%	0%
O=C(/C=C/c1ccc2ccccc2n1)c1cc(Cl)ccc1O	?	-21%	-7	-4%	?
COc1cc2c(cc1OC)CN(C(=O)CCC(=O)c1ccc(F)cc1)CC2	12µM*	?	46	?	18µM*
Cc1cc(C)cc(-n2c(SCC(=O)N3CCCC3)nc3c([nH]c4ccccc43)c2=O)c1	5%	.	.	.	-7%
Cc1ccccc1NC(=O)CSc1nnc(-c2ccccc2)n1-c1ccccc1	?	-6%	-29	-6%	-75%
COc1ccccc1N=c1scc(-c2ccc3c(c2)NC(=O)CO3)n1CC1CCCO1 (stereo not given)	18µM*	-29%	0	-18%	-95%
CCOc1ccc(-c2c(C)nn3c(C)c(C(=O)NC(C)c4ccccc4)cnc23)cc1OCC (stereo not given)	16µM*	.	.	.	21µM*
COc1cccc(C(=O)Nc2nnc(-c3cccs3)o2)c1	?	-25%	-3	-28%	16µM*
CC(C)(C)c1ccc(S(=O)(=O)N2CCC(O)(c3ccc(Cl)cc3)CC2)cc1	18µM*	-22%	-11	?	?
